# Experimental data as given in PubChem BioAssay AID1159580 (chemical genetic matrix, 2015).
# Several values for one entry are separate records, joined by “and”; a condition that tells them apart may be missing. Identical values can stand only once. Among all 5,500 compounds or so, about 2,000 (36%) were called active. Inconclusive results (about 18%) are left out. The list shows a part of the results. Values without a mark were called inactive. Rule as the data show it: active = normalized growth mostly below about 0.91 (no sharp cut-off); inconclusive = no clear call, values can overlap the other calls; inactive = mostly above about 0.92.
# Assay: chemical genetic growth profiling, strain panel (AID 1159580);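 also: tested at 20 µM; growth read once vehicle control cultures reached saturation at 30 °C; 1 = growth at the plate median or of vehicle wells; lower values mean less growth of the strain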
# Conditions: S. cerevisiae deletion strains, growth OD
structure (smiles),measurement,setting,value
O=C1C=C(O)c2ccccc2C1=O,normalized growth,"locus YAL013W, strain DEP1, stronger effect = lower value",0.969
same,normalized growth,"locus YAL021C, strain ccr4, stronger effect = lower value",0.905 (active)
same,normalized growth,"locus YAL026C, strain drs2, stronger effect = lower value",0.938
same,normalized growth,"locus YAL030W, strain snc1, stronger effect = lower value",0.959
same,normalized growth,"locus YBL061C, strain skt5, stronger effect = lower value",0.956
same,normalized growth,"locus YBR009C, strain hhf1, stronger effect = lower value",0.948
same,normalized growth,"locus YBR021W, strain FUR4, stronger effect = lower value",1.05
same,normalized growth,"locus YBR023C, strain chs3, stronger effect = lower value",0.95
same,normalized growth,"locus YBR171W, strain sec66, stronger effect = lower value",0.952
same,normalized growth,"locus YBR229C, strain ROT2, stronger effect = lower value",0.979
same,normalized growth,"locus YBR231C, strain swc5, stronger effect = lower value",0.932
same,normalized growth,"locus YBR279W, strain paf1, stronger effect = lower value",0.953
same,normalized growth,"locus YCL011C, strain gbp2, stronger effect = lower value",0.925
same,normalized growth,"locus YCL016C, strain dcc1, stronger effect = lower value",0.95
same,normalized growth,"locus YCL029C, strain bik1, stronger effect = lower value",0.971
same,normalized growth,"locus YCL061C, strain MRC1, stronger effect = lower value",0.93
same,normalized growth,"locus YCL069W, strain vba3, stronger effect = lower value",0.963
same,normalized growth,"locus YCR088W, strain abp1, stronger effect = lower value",0.934
same,normalized growth,"locus YDL005C, strain med2, stronger effect = lower value",0.947
same,normalized growth,"locus YDL035C, strain GPR1, stronger effect = lower value",1.01
same,normalized growth,"locus YDL040C, strain nat1, stronger effect = lower value",0.966
same,normalized growth,"locus YDL074C, strain BRE1, stronger effect = lower value",1.03
same,normalized growth,"locus YDL101C, strain DUN1, stronger effect = lower value",0.971
same,normalized growth,"locus YDL134C, strain PPH21, stronger effect = lower value",0.968
same,normalized growth,"locus YDL185W, strain tfp1, stronger effect = lower value",0.907
same,normalized growth,"locus YDL192W, strain arf1, stronger effect = lower value",0.958
same,normalized growth,"locus YDR001C, strain nth1, stronger effect = lower value",0.944
same,normalized growth,"locus YDR069C, strain doa4, stronger effect = lower value",0.912
same,normalized growth,"locus YDR101C, strain arx1, stronger effect = lower value",0.978
same,normalized growth,"locus YDR137W, strain rgp1, stronger effect = lower value",0.683 (active)
same,normalized growth,"locus YDR150W, strain NUM1, stronger effect = lower value",0.972
same,normalized growth,"locus YDR159W, strain sac3, stronger effect = lower value",0.802 (active)
same,normalized growth,"locus YDR162C, strain NBP2, stronger effect = lower value",0.882
same,normalized growth,"locus YDR195W, strain ref2",0.995
same,normalized growth,"locus YDR297W, strain sur2, stronger effect = lower value",0.931
same,normalized growth,"locus YDR318W, strain mcm21, stronger effect = lower value",0.928
same,normalized growth,"locus YDR334W, strain swr1, stronger effect = lower value",0.884 (active)
same,normalized growth,"locus YDR335W, strain msn5, stronger effect = lower value",0.94
same,normalized growth,"locus YDR388W, stronger effect = lower value",0.966
same,normalized growth,"locus YDR392W, strain spt3, stronger effect = lower value",0.796
same,normalized growth,"locus YDR502C, strain sam2, stronger effect = lower value",0.941
same,normalized growth,"locus YEL003W, strain gim4, stronger effect = lower value",0.925
same,normalized growth,"locus YEL037C, strain rad23, stronger effect = lower value",0.944
same,normalized growth,"locus YEL061C, strain CIN8 (second series), stronger effect = lower value",0.948
same,normalized growth,"locus YEL061C, strain CIN8, stronger effect = lower value",0.966
same,normalized growth,"locus YER015W, strain faa2, stronger effect = lower value",0.94
same,normalized growth,"locus YER016W, strain bim1, stronger effect = lower value",0.957
same,normalized growth,"locus YER110C, stronger effect = lower value",0.955
same,normalized growth,"locus YER111C, strain swi4, stronger effect = lower value",0.965
same,normalized growth,"locus YER155C, strain BEM2 (second series), stronger effect = lower value",0.954
same,normalized growth,"locus YER155C, strain BEM2, stronger effect = lower value",0.957
same,normalized growth,"locus YER167W, strain BCK2, stronger effect = lower value",0.98
same,normalized growth,"locus YFR010W, strain ubp6, stronger effect = lower value",0.896 (active)
same,normalized growth,"locus YGL078C, strain dbp3, stronger effect = lower value",1.01
same,normalized growth,"locus YGL086W, strain mad1, stronger effect = lower value",0.976
same,normalized growth,"locus YGL167C, strain pmr1, stronger effect = lower value",0.948
same,normalized growth,"locus YGL173C, strain kem1, stronger effect = lower value",0.942
same,normalized growth,"locus YGL227W, strain vid30, stronger effect = lower value",0.977
same,normalized growth,"locus YGL240W, strain doc1, stronger effect = lower value",0.89
same,normalized growth,"locus YGL248W, strain PDE1, stronger effect = lower value",0.966
same,normalized growth,"locus YGL253W, strain hxk2, stronger effect = lower value",0.924
same,normalized growth,"locus YGR078C, strain PAC10, stronger effect = lower value",0.963
same,normalized growth,"locus YGR135W, strain pre9, stronger effect = lower value",0.973
same,normalized growth,"locus YGR252W, strain gcn5, stronger effect = lower value",1.03
same,normalized growth,"locus YHR013C, strain ard1, stronger effect = lower value",0.963
same,normalized growth,"locus YHR027C, strain rpn1, stronger effect = lower value",0.935
same,normalized growth,"locus YHR030C, strain SLT2, stronger effect = lower value",0.963 and 0.867
same,normalized growth,"locus YHR079C, strain IRE1 (second series), stronger effect = lower value",0.981
same,normalized growth,"locus YHR079C, strain IRE1, stronger effect = lower value",0.774 (active)
same,normalized growth,"locus YHR094C, strain hxt1, stronger effect = lower value",1
same,normalized growth,"locus YHR129C, strain ARP1, stronger effect = lower value",0.988
same,normalized growth,"locus YHR142W, strain chs7, stronger effect = lower value",0.93
same,normalized growth,"locus YHR200W, strain rpn10, stronger effect = lower value",0.962
same,normalized growth,"locus YIL066C, strain RNR3, stronger effect = lower value",0.972
same,normalized growth,"locus YIL073C, strain SPO22, stronger effect = lower value",0.992
same,normalized growth,"locus YIL125W, strain kgd1, stronger effect = lower value",0.962
same,normalized growth,"locus YIR030C, strain dcg1, stronger effect = lower value",0.972
same,normalized growth,"locus YJL092W, strain hpr5, stronger effect = lower value",0.934
same,normalized growth,"locus YJL095W, strain BCK1 (second series), stronger effect = lower value",0.931
same,normalized growth,"locus YJL095W, strain BCK1, stronger effect = lower value",0.949 and 0.923
same,normalized growth,"locus YJL115W, strain asf1, stronger effect = lower value",0.938
same,normalized growth,"locus YJL129C, strain trk1, stronger effect = lower value",0.967
same,normalized growth,"locus YJL134W, strain LCB3, stronger effect = lower value",0.967
same,normalized growth,"locus YJL154C, strain vps35, stronger effect = lower value",0.933
same,normalized growth,"locus YJL164C, strain tpk1, stronger effect = lower value",0.913 (active)
same,normalized growth,"locus YJL166W, strain qcr8, stronger effect = lower value",0.92
same,normalized growth,"locus YJL168C, strain set2, stronger effect = lower value",0.955
same,normalized growth,"locus YJL187C, strain SWE1 (second series), stronger effect = lower value",0.957
same,normalized growth,"locus YJL187C, strain SWE1, stronger effect = lower value",0.946
